Assay outcomes (PubChem)
Compounds with a hit are over-represented: about 1.6% of the library has one in this group of screens.
KCNQ2 pot = potentiators of rat KCNQ2 potassium channel; O88943; CHO-K1 KCNQ2, FluxOR thallium flux fluorescence; hits give high values; B-score at 10 µM; hit rate 0.54% among 310,000;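 active = fluorescence ratio B-score at least 3 SD of library B-scores, with initial fluorescence B-score within 3 of them, cut at about 5.3 in these data; same plate scores as AID 2156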;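 also: B-score of peak minus minimum over baseline fluorescence ratio after K+ and Tl+ stimulus; positive B-score means potentiation of KCNQ2 with more thallium influx and brighter signal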
Target sequence (O88943 whole entry, looked up): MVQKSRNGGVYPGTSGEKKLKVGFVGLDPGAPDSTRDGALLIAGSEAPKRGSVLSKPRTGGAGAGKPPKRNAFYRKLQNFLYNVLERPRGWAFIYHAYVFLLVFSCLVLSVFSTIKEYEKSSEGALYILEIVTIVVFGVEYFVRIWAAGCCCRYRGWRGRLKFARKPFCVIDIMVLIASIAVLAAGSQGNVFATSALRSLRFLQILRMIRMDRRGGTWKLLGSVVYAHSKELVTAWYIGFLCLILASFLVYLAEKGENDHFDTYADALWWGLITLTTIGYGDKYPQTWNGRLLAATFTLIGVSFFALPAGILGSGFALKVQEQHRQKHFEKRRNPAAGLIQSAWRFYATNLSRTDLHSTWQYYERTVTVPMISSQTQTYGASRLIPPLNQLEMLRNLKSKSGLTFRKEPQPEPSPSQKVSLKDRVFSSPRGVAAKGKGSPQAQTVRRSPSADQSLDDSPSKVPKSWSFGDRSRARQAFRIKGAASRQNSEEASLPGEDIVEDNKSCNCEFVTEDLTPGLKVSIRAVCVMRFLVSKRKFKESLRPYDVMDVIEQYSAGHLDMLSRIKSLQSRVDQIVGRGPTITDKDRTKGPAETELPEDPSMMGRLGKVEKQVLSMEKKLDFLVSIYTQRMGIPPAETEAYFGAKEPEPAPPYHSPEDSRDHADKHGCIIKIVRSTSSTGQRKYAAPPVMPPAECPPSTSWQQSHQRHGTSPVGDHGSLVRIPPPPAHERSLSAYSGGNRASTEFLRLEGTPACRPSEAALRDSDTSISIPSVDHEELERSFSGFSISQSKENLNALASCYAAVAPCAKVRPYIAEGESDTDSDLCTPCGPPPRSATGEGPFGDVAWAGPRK
KCNQ2 block = inhibitors of rat KCNQ2 potassium channel; O88943; CHO-K1 KCNQ2, FluxOR thallium flux, 20 min; hits give low values; B-score at 10 µM; hit rate 1.1% among 310,000; AID 2156;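 active = fluorescence ratio B-score at most minus 3 library SDs, with starting brightness B-score within 2 library SDs, cut at about -5.5 in these data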
* marks the source's active call; other numbers are inactive results; i = inactive; / = no result shown.

SMILES	KCNQ2 pot	KCNQ2 block
O=C(NCCOC12CC3CC(CC(C3)C1)C2)c1cccc(Br)c1	-7.2	-7.2*
CCOC(=O)Cc1csc(NC(=O)CN2CCN(c3ccccc3)CC2)n1	0.59	i
CC#CC(=O)N1CCC(C(=O)Nc2ccc(Oc3ccccc3)nc2)CC1	/	i
O=C(NCCN1CCN(C(=O)c2ccc(F)cc2)CC1)C(=O)NCc1ccccc1	0.13	i
COc1cccc(-n2nnnc2SCC(=O)Nc2ccc(OC)cc2OC)c1	0.74	i
CCOc1ccc(CCNc2nc3ccccc3n3cnnc23)cc1OCC	0.73	i
Cc1sc(NC(=O)C2CSC3(C)CCC(=O)N23)nc1-c1ccccc1 (centres undefined)	-6.9	-6.9*
CCN1CCN(CCCNC(=O)c2ccc(CS(=O)c3ccc(Br)cc3)o2)CC1 (centres undefined)	/	i
COc1ccc(S(=O)(=O)NCC(=O)NCc2cc(=O)n(C)c(=O)n2C)cc1	/	i
CCC(C)NC(=O)c1ccc(NC(=O)C2=C(C)OCCS2)cc1 (centres undefined)	/	i
Cc1ccc(CNCC(O)(c2ccc(F)cc2)c2ccc(F)cc2)cc1	/	i
CN1CCN(c2ccc(Cl)cc2NC(=O)c2cccc(S(=O)(=O)N(C)C)c2)CC1	/	i
COc1ccccc1N1CCN(C(=O)C(Sc2ccccc2)c2ccccc2)CC1 (centres undefined)	-5.7	-5.7*
[O-][n+]1ccc(C(O)c2ccccc2)cc1 (centres undefined)	1	i
COc1ccc(C(C)NC(=O)Cc2cccs2)cc1OC (centres undefined)	/	i
CN(C)CCN1C(=O)c2oc3ccc(Cl)cc3c(=O)c2C1c1cccc(Br)c1 (centres undefined)	-6.3	-6.3*
Cc1ccc(S(=O)(=O)O/N=C2\CCCc3ccccc32)cc1	1.5	i
COc1ccccc1CNC(=O)C(C)n1nc(C)n2c(cc3occc32)c1=O (centres undefined)	/	i
Cc1ccc2c(cnn2C(=O)CCCC(=O)NC(C)c2ccccc2)c1 (centres undefined)	0.48	i
COc1ccc(C(=O)Nc2nnc(SCC(=O)NC3CC3)s2)cc1	0.26	i
CCOP(=O)(OCC)c1nc(-c2cccc3ccccc23)oc1N1CCCCC1	-6.1	-6.1*
CC(C)(C)C(=O)NC(=S)NNC(=O)c1sc2ccccc2c1Cl	12	i
CCOc1ccc2nc(N3C(=O)/C(=C/c4ccccc4)NC3=S)sc2c1	20*	i
CC(=O)Oc1ccc(C(=O)NC(C)CCc2ccccc2)cc1 (centres undefined)	0.34	i
Cc1ccc(OCC(=O)Nc2ccc(CN3CCCCC3)cc2)c(C)c1	/	i
SMILES	KCNQ2 pot	KCNQ2 block
O=C(NCC1COc2ccccc2O1)c1ccc(Br)s1 (centres undefined)	-6.2	-6.2*
CC(C)C[C@H]1CN=C(Nc2ccccc2)N1CCCC1CCCCC1	-5.6	-5.6*
COc1cc(CNc2ccc(C(=O)O)cc2)cc(Br)c1OCC(=O)NC(C)(C)C	/	i
O=C(c1cccs1)C1CCCN(Cc2nc(Cc3ccccc3F)no2)C1 (centres undefined)	/	i
CCc1nnc(NS(=O)(=O)c2ccc(N=Cc3c(C)[nH]n(-c4ccc(Cl)cc4)c3=O)cc2)s1	2.1	i
COc1ccccc1NC(=O)CC(=O)c1cccc([N+](=O)[O-])c1	0.17	i
O=C1N=C(N2CCCC2C(=O)O)S/C1=C\c1ccco1 (centres undefined)	0.98	i
COC(=O)NNC(=O)c1ccc(C(C)(C)C)cc1	/	i
CC(=O)Nc1ccc(NC(=O)CCNC(=O)c2ccccc2Cl)cc1	/	i
O=C(CSCc1cc(=O)n2nc(C3CC3)sc2n1)Nc1ccccc1Cl	1.7	i
C[C@H](NC(=O)OC(C)(C)C)C(=O)N/N=C/c1ccc2nccnc2c1	0.88	i
COCCCn1c(SCC(=O)N2CCOCC2)nnc1-c1ccco1	1.1	i
O=C(Nc1cccnc1)c1ccc(-c2cc(Cl)ccc2Cl)o1	0.02	i
CCN(CC)S(=O)(=O)c1ccc(N2CCOCC2)c(NC(=O)c2cc(C)cc(C)c2)c1	-6.2	-6.2*
Cc1cccc(C)c1NC(=O)C(=O)NCC1CCCN1S(=O)(=O)c1ccccc1 (centres undefined)	/	i
COc1ccc(C(=O)NC2CCc3ccccc32)cc1OC1CCN(C(C)C)CC1 (centres undefined)	/	i
Cc1ccc(OCc2nnc(SCC(=O)C(C)(C)C)n2Cc2ccco2)cc1	-7	-7*
Cc1cccc(OCc2nnc(SCC(=O)N3c4ccccc4CC3C)n2C)c1C (centres undefined)	-6	-6*
Cn1cnc2c(NCc3ccco3)ncnc21	-7	-7*
Cc1ccc(N2CC(C(=O)NCCS(=O)(=O)N3CCN(c4ccccc4)CC3)CC2=O)cc1C (centres undefined)	/	i
C=CCN(c1ccccc1OC)S(=O)(=O)c1cccc(C(=O)OCC(=O)c2c[nH]c3ccccc23)c1	6.7*	i
COc1ccc(S(=O)(=O)N2CC(C)N(C(=O)N3CCOCC3)C2)cc1 (centres undefined)	/	i
COc1ccc(S(=O)(=O)N(C(=O)c2ccncc2)c2ccc3oc4c(c3c2)CCCC4)cc1	-5.7	-5.7*
CCOC(=O)/C(=C\c1ccccc1)C(=O)c1cc(C(C)=O)c(Nc2ccccc2)s1	-8.1	-8.1*
COC(=O)/C(=C\c1ccc2c(c1)c1ccccc1n2C)NC(=O)c1ccccc1	-7.6	-7.6*
CCCN(CC1CC1)c1nc(N)c(C#N)c(CC#N)c1C#N	/	i
